Measurements reported in PubChem BioAssay (NCATS).
Inconclusive results are not listed. Entries that show only a call come without a potency. Unmarked numbers belong to inactive results. Activity calls are given as the source filed them. Calls come from the whole dose curve; as a rule, active = well fitted inhibition curve with a large enough effect; inconclusive = small, poorly fitted or top-dose-only effect; inactive = flat fitted curve, though single readings scatter. *1 amine or outer side, *2 acyl side, *3 side chain or, on linkers, in order; H or OH if unused. Where a SMILES comes first, the peptide text is derived from it. Bridges are numbered along the chain shown (N, C = ends). [ ]: non-standard residue; d: D form. The star is where a group is joined. ξ: configuration not given here. X10 = NC1=NCCC(C(N[*:1])C(=O)[*:2])N1; ΔAla(3-NHCONH2) = NC(=O)NC=C(N)C(=O)O; ξβ3hOrn = NCCCC(N)CC(=O)*; Dap = NC[CH](N)C(=O)O

experiment: qHTS to identify inhibitors of the type 1 interferon - major histocompatibility complex class I in skeletal muscle: primary screen against the NCATS Pharmaceutical Collection (AID 1347407); details: human skeletal muscle cells, IFN-b-induced MHC-I HiBiT luminescence, 24 h; series mostly up to 45.9 µM
Description: Assay Submitter (PI): Travis B. Kinder Ph.D. & James Inglese Ph.D.
Assay Development and Screening Technology Laboratory (ADST)
National Center for Advancing Translational Sciences (NCATS), Rockville, MD
National Institute of Health (NIH), Bethesda, Maryland
Idiopathic inflammatory myopathies, collectively referred to as myositis, are a group of rare autoimmune diseases characterized by skeletal muscle inflammation, weakness, and usually accompanied by systemic pathologies of the skin, lungs, or vasculature. Current immunosuppressive therapies and glucocorticoids are often not curative and are accompanied by harsh side effects, especially in children with juvenile myositis. We initiated a drug repurposing and development program to identify more targeted, less toxic therapeutics to treat myositis. Although its cause is not known, muscle from a subset of patients have an abundance of the inflammatory type 1 interferon (IFN) and a down-stream product major histocompatibility complex class I (MHC class I), which are both thought to contribute to damage and weakness. We conducted quantitative high throughput screening on 6,576 compounds (4,679 unique) through a series of cell-based assays to identify those that inhibit the IFN-stimulated expression of MHC class I in muscle precursor cells (myoblasts). The compound identification and evaluation strategy utilized a primary screen with reporter-tagged MHC class I in genome-engineered myoblasts, ATP content counter screen for viability, HLA-ABC immunofluorescence secondary screen, and HLA-B RT-qPCR tertiary screen.
The primary screen utilized CRISPR/Cas9 genome-engineering of immortalized human myoblasts, C25cl48, where a pro-luminescent reporter HiBit was fused to the C-terminus of endogenous MHC class I allele HLA-B*08:01 (HLA-B HiBit myoblasts). HiBit is an 11 amino acid fragment of NanoLuc luminescent reporter (Promega Corporation), and when complexed to the larger LgBit fragment, the reconstituted enzyme produces light in the presence of furimazine substrate (Schwinn et al., 2018). Briefly, HLA-B HiBit myoblasts were plated into 1536-well plates, treated with 4.0 ng/ml human IFN-beta and 2,816 compounds from the NCATS Pharmaceutical Collection (NPC) that contains all drugs approved in the US, EU, and Japan (Huang et al., 2011) in an 8-point, 1:5 titration with a high final concentration of 46 uM. After 24 hrs of treatment, cells were assayed by Nano-Glo HiBiT Lytic Detection System (Promega) and luminescence measured by a ViewLux 1430 Ultra HTS (Perkin Elmer).
Huang R, Southall N, Wang Y, Yasgar A, Shinn P, Jadhav A, Nguyen D-T, Austin CP. 2011. The NCGC pharmaceutical collection: a comprehensive resource of clinically approved drugs enabling repurposing and chemical genomics. Sci Transl Med 3:80ps16. doi:10.1126/scitranslmed.3001862
Schwinn MK, Machleidt T, Zimmerman K, Eggers CT, Dixon AS, Hurst R, Hall MP, Encell LP, Binkowski BF, Wood K V. 2018. CRISPR-Mediated Tagging of Endogenous Proteins with a Luminescent Peptide. ACS Chem Biol 13:467-474. doi:10.1021/acschembio.7b00549
PROTOCOL TABLE (as described by Inglese et al., 2007)
SEQUENCE No. (e.g., 1, 2, 3, etc.); […] (e.g., Cells, Incubation, Reagent, etc.); VALUE; DESCRIPTION
1a; Cells; 5 uL; Use a Multidrop Combi (Thermo Scientific) to seed 350 cells/well into nine Greiner 1536 well white/solid bottom, high base, TC plates in 5 ul/well of iHSKM growth medium (GM) without dexamethasone into columns 1+2. Add metal lids with gas-exchange holes
1b; Cells; 5 uL; Use a Multidrop Combi (Thermo Scientific) to seed 350 cells/well into nine Greiner 1536 well white/solid bottom, high base, TC plates in 5 ul/well of iHSKM GM without dexamethasone + 4 ng/ml IFN-b into columns 3 - 48. Add metal lids with gas-exchange holes
2; Incubate; 1 hr; Incubate at 37 C, 5% CO2, 95% RH
[…]

For `O=C(CO)[C@@H](O)[C@H](O)[C@@H](O)CO`, which Potency is on record?
Its Potency is “inactive”.

For `O=C(Oc1ccccc1)c1cccc(C(=O)Oc2ccccc2)c1`, which Potency is on record?
Its Potency is “inactive”.

With `Cc1cc(CCCOc2c(C)cc(-c3noc(C(F)(F)F)n3)cc2C)on1` as the molecule, how does the Potency read?
The Potency was “inactive”.

Which Potency does the source give for `COc1ccc2cc(C=O)ccc2c1` here?
The Potency was “inactive”.

Which Potency does the source give for `COc1cc2c(cc1OC)C(=O)CC2` here?
Its Potency is “inactive”.

With `Cc1ccc(/C=N/n2c(-c3ccccc3)csc2=S)cc1` as the molecule, how does the Potency read?
The Potency was “inactive”.

For `OCCCc1ccccc1`, which Potency is on record?
The Potency was “inactive”.

Which Potency does the source give for `O=C1CC[C@H](C(=O)N2CCCCC2)N1` here?
The Potency was “inactive”.

Which Potency does the source give for `CCCN(CCC)C(=O)C(CCC(=O)OCCCN1CCN(CCOC(=O)Cc2c(C)n(C(=O)c3ccc(Cl)cc3)c3ccc(OC)cc23)CC1)NC(=O)c1ccccc1` (stereo not given) here?
The Potency was “inactive”.

Which Potency does the source give for `O=C(O)c1ccccc1S` here?
Its Potency is “inactive”.

With `CCCCOCCOC(=O)c1cccnc1` as the molecule, how does the Potency read?
Its Potency is “inactive”.

With `O=C(O)CCCC[P+](c1ccccc1)(c1ccccc1)c1ccccc1` as the molecule, how does the Potency read?
The Potency was “inactive”.

Which Potency does the source give for `Cc1ccc2ccc(Cl)cc2n1` here?
Its Potency is “inactive”.

Which Potency does the source give for `CO/N=C(/C(=O)N[C@@H]1C(=O)N2C(C(=O)O)=C(Cn3nnc(C)n3)CS[C@H]12)c1csc(N)n1` here?
The Potency was “inactive”.

Which Potency does the source give for `Nc1c(NC/C=C\COc2cc(CN3CCCCC3)ccn2)c(=O)c1=O` here?
Its Potency is “inactive”.

Which Potency does the source give for `O=C(NO)c1ccccc1` here?
The Potency was “inactive”.

For `Clc1ccc2c(c1)Nc1ccccc1S2`, which Potency is on record?
Its Potency is “inactive”.

With `CN1CCN(N)CC1` as the molecule, how does the Potency read?
Its Potency is “inactive”.

Which Potency does the source give for `CN(C)CCCOC1(Cc2ccccc2)CCCCCC1` here?
Its Potency is “inactive”.

With `OC1(c2ccc(Cl)cc2)CCNCC1` as the molecule, how does the Potency read?
Its Potency is “inactive”.

With `COc1c(C)c2c(c(O)c1C/C=C(\C)CCC(=O)OCCN1CCOCC1)C(=O)OC2` as the molecule, how does the Potency read?
Its Potency is “inactive”.

For `C=CCOc1cc(Cl)ccc1C(=O)NCCN(CC)CC`, which Potency is on record?
Its Potency is “inactive”.

For `NCCCC(N)CC(=O)NCC1NC(=O)C(CO)NC(=O)C(N)CNC(=O)C(C2CCN=C(N)N2)NC(=O)C(=CNC(N)=O)NC1=O` (stereo not drawn) (H-[Dap]S[Dap](ξβ3hOrn)[ΔAla(3-NHCONH2)][X10]; lactam 1-C; configuration not given here), which activity change, negative = inhibition is on record?
The activity change, negative = inhibition was -9.07% [at 0.727 µM].

With `CC(C)NCCCC1(C(N)=O)c2ccccc2-c2ccccc21` as the molecule, how does the Potency read?
The Potency was “inactive”.

With `CCN1CCN(c2cc(-c3ccc(F)cc3)c3c(n2)CCCCCC3)CC1` as the molecule, how does the Potency read?
Its Potency is “inactive”.

With `O=C(O)[C@H](O)[C@@H](O)[C@H](O[C@@H]1O[C@H](CO)[C@H](O)[C@H](O)[C@H]1O)[C@H](O)CO` as the molecule, how does the Potency read?
Its Potency is “inactive”.

For `CC(C)CCCC(C)NCCC(C)C` (stereo not given), which Potency is on record?
Its Potency is “inactive”.

With `C#CC(C)(CC)OC(=O)c1ccccc1C(=O)O` (stereo not given) as the molecule, how does the Potency read?
The Potency was “inactive”.

With `Cc1cc(=O)oc2cc(O[C@@H]3SC[C@@H](O)[C@H](O)[C@H]3O)ccc12` as the molecule, how does the Potency read?
Its Potency is “inactive”.

For `O=C(CCOCCOCCOCCOCCC(=O)Nc1c(I)cc(I)c(C(=O)O)c1I)Nc1c(I)cc(I)c(C(=O)O)c1I`, which Potency is on record?
Its Potency is “inactive”.

With `CC(C)C(C)(C)C(C)(C)C(C)(C)S` as the molecule, how does the Potency read?
The Potency was “inactive”.

For `Oc1ccccc1-c1nnco1`, which Potency is on record?
The Potency was “inactive”.

With `COc1ccc(CCC(C)=O)cc1` as the molecule, how does the Potency read?
The Potency was “inactive”.

For `Cc1cccc(C)c1NC(=O)c1ccc(N)cc1`, which Potency is on record?
The Potency was “inactive”.

With `CCOC(=O)c1cc(=O)c2c(OCC(COc3cccc4oc(C(=O)OCC)cc(=O)c34)OC(=O)[C@@H](N)CCCCN)cccc2o1` as the molecule, how does the Potency read?
Its Potency is “inactive”.

For `C[C@@H](O[C@H]1OCCN(Cc2n[nH]c(=O)[nH]2)[C@H]1c1ccc(F)cc1)c1cc(C(F)(F)F)cc(C(F)(F)F)c1`, which Potency is on record?
The Potency was “inactive”.

For `CCc1cccc2c(CCO)c[nH]c12`, which Potency is on record?
The Potency was “inactive”.

Which Potency does the source give for `Cc1oc(-c2ccccc2)nc1CCC(=O)c1ccc(CC2SC(=O)NC2=O)cc1` (stereo not given) here?
Its Potency is “inactive”.

For `CN1C(CSCC(F)(F)F)Nc2cc(Cl)c(S(N)(=O)=O)cc2S1(=O)=O` (stereo not given), which Potency is on record?
Its Potency is “inactive”.

With `CC(CC1c2ccccc2CCc2ccccc21)CN(C)C` (stereo not given) as the molecule, how does the Potency read?
The Potency was “inactive”.
